The nature of experiment [1]: qHTS assay to identify small molecule antagonists of the glucocorticoid receptor (GR) signaling pathway - cell viability counter screen (AID 720693; further: nearly all actives have a fitted effect of over 55% in size). (In general: In qHTS, concentration-response curves come from the screen itself.)
A short description of experiment [2]: qHTS assay for identifying genotoxic compounds that show differential cytotoxicity against isogenic chicken DT40 cell lines with known DNA damage response pathways - wild type cell line (AID 743012). Further: nearly all actives have a fitted effect of over 60% in size. Further: potency means the concentration at half of the fitted maximal effect. Put shortly: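 Endpoint: CellTiter-Glo luminescence, 30 min RT. Cells: wild type DT40, 300/well. Exposure: compounds in DMSO, 40 h, 37 C/5% CO2, after ~0.5 h pre-incubation.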

The nature of experiment [3]: qHTS assay for identifying genotoxic compounds that show differential cytotoxicity against isogenic chicken DT40 cell lines with known DNA damage response pathways - Rev3 mutant cell line (AID 743014). Further: nearly all actives have a fitted effect of over 55% in size. Further: potency means the concentration at half of the fitted maximal effect.
Experiment [4] in a line: qHTS assay for identifying genotoxic compounds that show differential cytotoxicity against isogenic chicken DT40 cell lines with known DNA damage response pathways - Rad54/Ku70 mutant cell line (AID 743015). Further: nearly all actives have a fitted effect of over 60% in size. Further: potency means the concentration at half of the fitted maximal effect.
Experiment [5] can be described thus: qHTS assay to identify small molecule antagonists of the androgen receptor (AR) signaling pathway - cell viability counter screen (AID 743033; further: nearly all actives have a fitted effect of over 45% in size).
Experiment [6] in a line: qHTS assay to identify small molecule antagonists of the androgen receptor (AR) signaling pathway using the MDA cell line - cell viability counter screen (AID 743041; further: nearly all actives have a fitted effect of over 45% in size). A digest of the protocol:
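qHTS viability read-out; MDA-kb2 AR-luc; R1881-stimulated; 16 h exposure at 37C, 0% CO2; CellTiter-Fluor, 30 min; fluorescence intensity.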

Experiment [7] in a line: qHTS assay to identify small molecule antagonists of the thyroid receptor (TR) signaling pathway - cell viability counter screen (AID 743064). Further: nearly all actives have a fitted effect of over 50% in size. A digest of the protocol: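 Rat GH3 pituitary tumor cells stably expressing two TR response elements driving luciferase were plated, rested 4 h, then dosed with library compounds and T3 (1 nM final). After 23.5 h at 37 °C, CellTiter-Fluor was added for 30 min and fluorescence recorded.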

Experiment [8] relates to thyroid hormone receptor (rat, GH3 cells). As to the kind of experiment: qHTS assay to identify small molecule agonists of the thyroid receptor (TR) signaling pathway (AID 743066; calls by dose curve; further: potency means the concentration at half of the fitted maximal effect).
A short description of experiment [9]: qHTS assay to identify small molecule antagonists of the estrogen receptor alpha (ER-alpha) signaling pathway - cell viability counter screen (AID 743074; calls by dose curve; further: nearly all actives have a fitted effect of over 45% in size).
The nature of experiment [10]: qHTS assay to identify small molecule antagonists of the estrogen receptor alpha (ER-alpha) signaling pathway using the BG1 cell line - cell viability counter screen (AID 743081).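 Further: compound given together with 17beta-estradiol as the ER stimulus; series mostly up to about 70 µM; nearly all actives have a fitted effect of over 45% in size.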
Experiment [11] can be described thus: qHTS assay to identify small molecule antagonists of the thyroid receptor (TR) signaling pathway (AID 743065). Further: series mostly up to about 70 µM; nearly all actives have a fitted effect of over 55% in size. A digest of the protocol: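 GH3.TRE-Luc rat pituitary cells carrying two TR response elements driving luciferase were plated for 4 h, given compound plus 1 nM T3 (final), and incubated 23.5 h at 37 C. ONE-Glo luminescence measured reporter inhibition; CellTiter-Fluor fluorescence tracked cytotoxicity.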

Experiment [12] deals with Estrogen receptor (Homo sapiens) (UniProt P03372). The experiment in a line: qHTS assay to identify small molecule antagonists of the estrogen receptor alpha (ER-alpha) signaling pathway (AID 743069; active means well fitted curve in the direction sought with a large enough effect in the signal ratio in the repeat runs, not every such curve was filed as active; the % refers to the signal ratio). Put shortly: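 Screening used a UAS-driven beta-lactamase reporter integrated into HEK293 cells expressing ER-alpha, stimulated with 17beta-estradiol alongside test compounds over 18 hr at 37C; signal came from LiveBLAzer B/G FRET fluorescence.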

Experiment [13] has the same target. As to the kind of experiment: qHTS assay to identify small molecule agonists of the estrogen receptor alpha (ER-alpha) signaling pathway (AID 743075; calls by dose curve).
The target is the same in experiment [14]. As to the kind of experiment: qHTS assay to identify small molecule agonists of the estrogen receptor alpha (ER-alpha) signaling pathway using the BG1 cell line (AID 743079). Further: nearly all actives have a fitted effect of over 20% in size.
The nature of experiment [15]: qHTS assay to identify small molecule antagonists of the estrogen receptor alpha (ER-alpha) signaling pathway using the BG1 cell line (AID 743080; calls by dose curve;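 further: BG1 cells stimulated with 17beta-estradiol alongside compound; series mostly up to about 70 µM; nearly all actives have a fitted effect of over 25% in size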). Put shortly:
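Endogenous full-length ER-alpha in BG1-Luc-4E2 cells drives a stably integrated 4×ERE luciferase gene; compounds were tested against 17beta-estradiol over 21.5 h, with luminescence and multiplexed viability fluorescence recorded.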

For a further experiment, the target named is Aromatase (Homo sapiens) (UniProt P11511). As to the kind of experiment: qHTS assay to identify aromatase inhibitors (AID 743083). Further: series mostly up to about 70 µM; nearly all actives have a fitted effect of over 55% in size.

Several values for one entry are separate records, joined by “and”; a condition that tells them apart may be missing. Identical values can stand only once. Results filed as inconclusive are left out. A structure can be active in one record and inactive in another. Activity calls are given as the source filed them. Unless noted, the call rests on the fitted dose curve; in most records, active means well fitted curve in the direction sought with a large enough effect in the repeat runs; inconclusive means weak or mixed curves; inactive means no such curve, though single readings can be large; an effect the other way counts as inactive or inconclusive.

Chain of Aromatase (Homo sapiens) (P11511 whole entry, looked up): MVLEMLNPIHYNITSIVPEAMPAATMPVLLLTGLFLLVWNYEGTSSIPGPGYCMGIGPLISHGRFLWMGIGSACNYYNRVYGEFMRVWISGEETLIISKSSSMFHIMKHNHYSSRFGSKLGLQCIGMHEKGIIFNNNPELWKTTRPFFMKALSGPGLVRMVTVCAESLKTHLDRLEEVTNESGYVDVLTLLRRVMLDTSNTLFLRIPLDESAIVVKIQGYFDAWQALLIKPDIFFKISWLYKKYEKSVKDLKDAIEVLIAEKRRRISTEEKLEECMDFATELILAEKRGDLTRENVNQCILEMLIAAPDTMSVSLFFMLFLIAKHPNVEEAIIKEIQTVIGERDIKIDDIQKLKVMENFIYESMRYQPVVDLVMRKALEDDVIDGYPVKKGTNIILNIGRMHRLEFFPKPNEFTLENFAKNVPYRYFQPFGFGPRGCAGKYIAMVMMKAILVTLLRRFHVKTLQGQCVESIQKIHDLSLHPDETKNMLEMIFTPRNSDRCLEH
Chain of Estrogen receptor (Homo sapiens) (P03372 whole entry, looked up): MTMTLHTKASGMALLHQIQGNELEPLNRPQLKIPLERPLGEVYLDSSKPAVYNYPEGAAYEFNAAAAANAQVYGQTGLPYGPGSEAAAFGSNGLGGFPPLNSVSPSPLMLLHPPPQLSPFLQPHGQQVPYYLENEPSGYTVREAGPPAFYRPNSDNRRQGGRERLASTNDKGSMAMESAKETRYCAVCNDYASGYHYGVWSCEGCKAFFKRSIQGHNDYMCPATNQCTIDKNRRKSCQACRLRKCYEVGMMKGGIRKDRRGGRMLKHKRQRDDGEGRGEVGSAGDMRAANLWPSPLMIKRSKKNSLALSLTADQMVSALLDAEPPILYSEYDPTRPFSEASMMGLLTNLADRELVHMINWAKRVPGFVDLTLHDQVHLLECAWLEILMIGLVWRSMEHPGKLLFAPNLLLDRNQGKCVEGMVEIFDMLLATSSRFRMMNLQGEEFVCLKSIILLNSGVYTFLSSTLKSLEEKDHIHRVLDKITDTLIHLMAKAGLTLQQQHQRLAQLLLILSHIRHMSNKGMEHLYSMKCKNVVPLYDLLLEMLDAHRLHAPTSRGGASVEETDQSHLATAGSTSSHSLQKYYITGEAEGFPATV

With `CCC(COC(=O)c1cc(OC)c(OC)c(OC)c1)(c1ccccc1)N(C)C` (stereo not drawn), the Potency result in [1], in experiment [5], in experiment [6], in [7], in experiment [8] and in [9] was “inactive” throughout. In [10], the Potency entry was “inactive”. Also, the values for the Potency in experiment [2], in experiment [3] and in experiment [4] were 5.96 µM (active), 3.35 µM (active) and 6.68 µM (active), respectively.
With `C=CCC1([C@H](C)CCC)C(=O)NC(=O)NC1=O`, the Potency result in [1], in experiment [2], in [3], in [4], in [5] and in [7] was “inactive” each time. For the same molecule, the Potency entry in experiment [11], in [8], in [12], in experiment [9], in experiment [13] and in experiment [14] was “inactive” in each case. Also, the Potency entry (in experiment [15]; in experiment [10]; in the experiment with Aromatase (Homo sapiens)) was “inactive” each time.
On to `CN1[C@@H]2CC[C@H]1CC(OC(=O)c1cc(Cl)cc(Cl)c1)C2` (stereo partly drawn), for which the Potency result in [1], in experiment [5], in [6], in experiment [12], in experiment [9] and in experiment [13] was “inactive” throughout. The Potency result (in experiment [14]; in experiment [15]; in experiment [10]; with Aromatase (Homo sapiens)) was “inactive” throughout. Moreover, the Potency in experiment [2] is 3.76 µM (active); in experiment [3], 2.98 µM (active); in [4], 5.96 µM (active).
Take `CNC(C)Cc1ccccc1OC` (stereo not drawn): the Potency entry in experiment [1], in [2], in experiment [3], in experiment [4], in [5] and in [7] was “inactive” in each case. Moreover, the Potency entry in experiment [11], in experiment [8], in experiment [12], in experiment [9], in experiment [13] and in experiment [14] was “inactive” each time. The Potency result (in [15]; in experiment [10]; in the experiment with Aromatase (Homo sapiens)) was “inactive” in each case.
Take `ClC=C(Cl)Cl`: the Potency entry in experiment [1], in experiment [2], in experiment [3], in experiment [4], in experiment [5] and in experiment [7] was “inactive” in each case. Besides, the Potency entry in experiment [11], in experiment [8], in experiment [12], in experiment [9], in experiment [13] and in experiment [14] was “inactive” each time. Also, the Potency entry (in [15]; in experiment [10]; with Aromatase (Homo sapiens)) was “inactive” in each case.
As to `CCCCN=C=O`, the Potency result in [1], in [2], in experiment [3], in [4], in experiment [5] and in experiment [6] was “inactive” throughout. Further, the Potency result (in [7]; in experiment [11]; in experiment [8]; in [10]; with Aromatase (Homo sapiens)) was “inactive” in each case.
On to `C#CCOC(C(=O)OCCN(C)C)(c1ccccc1)c1ccccc1`, for which the Potency result in experiment [1], in experiment [2], in experiment [3], in experiment [4], in experiment [5] and in experiment [6] was “inactive” each time. For the same molecule, the Potency result (in [11]; in [8]; in experiment [9]; in experiment [10]; in the experiment with Aromatase (Homo sapiens)) was “inactive” in each case.
`CCCCc1c(C)nc(NCC)nc1OS(=O)(=O)N(C)C`: the Potency result in [1], in [5], in experiment [6], in experiment [8], in experiment [12] and in experiment [9] was “inactive” throughout. In addition, the Potency result (in experiment [13]; with Aromatase (Homo sapiens)) was “inactive” each time. Further, the Potency in [2] is 15.4 µM (active); in experiment [3], 19.3 µM (active); in experiment [4] it was 15.4 µM (active).
In the case of `O=C(CBr)OCc1ccccc1`, the Potency entry in experiment [1], in experiment [2], in experiment [3], in [4], in experiment [5] and in experiment [6] was “inactive” in each case. Further, the Potency entry (in [7]; in experiment [12]; in experiment [9]; in experiment [15]; in experiment [10]; with Aromatase (Homo sapiens)) was “inactive” each time.
For the molecule `Cl/C=C\Cl`, the Potency result in experiment [1], in [2], in experiment [3], in [4], in experiment [5] and in [7] was “inactive” throughout. In addition, the Potency result in experiment [11], in experiment [8], in experiment [12], in [9], in experiment [13] and in experiment [14] was “inactive” throughout. In addition, the Potency entry (in experiment [10]; with Aromatase (Homo sapiens)) was “inactive” throughout.
Regarding `C=CC(=O)OC(C)(C)C`, the Potency result in experiment [1], in experiment [2], in experiment [3], in [4], in experiment [5] and in experiment [6] was “inactive” in each case. The Potency result (in experiment [7]; in experiment [9]; in experiment [10]; in the experiment with Aromatase (Homo sapiens)) was “inactive” each time.
As to `O=Cc1ccc(Cl)cc1Cl`, the Potency result in experiment [1], in [2], in experiment [3], in experiment [4], in experiment [5] and in experiment [7] was “inactive” throughout. The Potency result (in experiment [11]; in [8]; in experiment [9]; in experiment [10]; with Aromatase (Homo sapiens)) was “inactive” each time.
With `CCn1cc[n+](C)c1`, the Potency entry in experiment [1], in [2], in experiment [3], in experiment [4], in [5] and in experiment [6] was “inactive” each time. Also, the Potency result in experiment [7], in [9] and in experiment [10] was “inactive” in each case. Further, the Potency entry in experiment [8] is “inactive and 49.2 µM (active)”.

The values are drawn from PubChem BioAssay (Tox21).
